{
  "source": "PubChem BioAssay (NCI)",
  "note": "This is part of a sample that, as a whole, favours compounds with a hit. Of some 83,000 tested, about 20% had one in any assay.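 The test compound was applied at a single concentration to cells in 96-well plates for 48 hours, and percent growth was recorded.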 Active and inactive are the calls of the source. Rule for the calls: active = growth percent below 10; inactive = the rest.",
  "data": [
    {"system": "TK-10 renal", "experiment": "NCI-60 one-dose screen, 48 h (100 = growth as untreated, 0 = no growth, -100 = all killed)", "conditions": "10 µM unless noted", "values": [
      {"molecule": "COc1ccc(/C=C/c2nc(Nc3ccc(S(=O)(=O)Nc4cc(C)on4)cc3)c3ccccc3n2)cc1", "growth": "71.5% (inactive)"},
      {"molecule": "NS(=O)(=O)c1ccc(CCN2C(=O)c3cc(Cl)c(Cl)cc3C2=O)cc1", "growth": "88.5% (inactive)"},
      {"molecule": "C/C=C(\\C)C(=O)NC1=CC[C@@]2(C)C(=CCC3C2CC[C@@]2(C)C3CC[C@@H]2C(C)N(C)C)C1=O", "note": "(stereo partly drawn)", "growth": "58.1% (inactive)"},
      {"molecule": "O=c1c2c(c(=O)n1O)c1c3ccc[nH]c3nc1c1nc3[nH]cccc3c12", "growth": "117% (inactive)"},
      {"molecule": "Cc1ccc(C(=O)/C(=C\\c2ccc([N+](=O)[O-])cc2)S(=O)Cc2ccc(F)cc2)cc1", "note": "(stereo not drawn)", "growth": "17.6% (inactive)"},
      {"molecule": "O=C(Nc1ncc(Cc2cc(Cl)ccc2Cl)s1)c1cccs1", "growth": "68.4% (inactive)"},
      {"molecule": "O=C(C[n+]1cccc2ccccc21)c1ccc(O)c(O)c1", "growth": "39% (inactive)"},
      {"molecule": "OCc1cnccc1NCCCCOc1ccc(Oc2ccccc2)cc1", "growth": "66.1% (inactive)"},
      {"molecule": "Oc1cccc(CCc2ccc(Oc3cc(CCc4cccc(O)c4)cc(O)c3O)cc2)c1", "growth": "111% (inactive)"},
      {"molecule": "CC/C(=C\\c1ccc(OC)cc1)C(=O)c1ccc(OC)cc1", "growth": "91.9% (inactive)"},
      {"molecule": "CN1C(N2CCN(S(=O)(=O)c3ccccc3)CC2)=NS(=O)(=O)c2ccccc21", "growth": "114% (inactive)"},
      {"molecule": "O=C1Nc2ccc(F)cc2/C1=C\\c1c(-c2ccccc2)nc2ccccn12", "growth": "81% (inactive)"},
      {"molecule": "O=C(Cn1c(C(=O)c2ccccc2)nc2ccccc21)c1ccc(F)cc1", "growth": "67.7% (inactive)"},
      {"molecule": "COc1ccc(C(=O)c2nc3ccccc3n2CC(=O)c2ccc(Cl)cc2)cc1", "growth": "51.7% (inactive)"},
      {"molecule": "CC(=O)[C@@H]1CC[C@]2(C(N)=O)CC[C@]3(C)[C@H](CC[C@@H]4[C@@]5(C)CCCNC(C)(C)[C@@H]5CC[C@]43C)[C@@H]12", "growth": "120% (inactive)"},
      {"molecule": "Oc1c(Cl)cc(Cl)c(Cl)c1CNCCNCc1c(O)c(Cl)cc(Cl)c1Cl", "growth": "39.5% (inactive)"},
      {"molecule": "O=C1Nc2cc(Cl)ccc2/C1=C\\c1c(-c2ccc(F)cc2)nc2ccccn12", "growth": "72.7% (inactive)"},
      {"molecule": "O=C(NO)c1ccc(-n2nc(-c3ccccc3)c3ccccc32)cc1", "growth": "31.5% (inactive)"},
      {"molecule": "O=C(CNCCN1CCOCC1)N1c2cccc3cccc(c23)N(C(=O)CNCCN2CCOCC2)C1c1cn(-c2ccccc2)nc1-c1cccc([N+](=O)[O-])c1", "growth": "108% (inactive)"},
      {"molecule": "O=C1c2cccc3c(-c4ccc5c(c4)ncn5C4CCCCC4)ccc(c23)C(=O)N1CCO", "growth": "101% (inactive)"},
      {"molecule": "CC(=O)Oc1ccc(/C=N/NC(N)=S)nc1", "growth": "108% (inactive)"},
      {"molecule": "NC(=S)N1N=C(c2ccccc2)CC1c1cn(-c2ccccc2)nc1-c1ccc(OCc2ccccc2)cc1", "note": "(stereo not drawn)", "growth": "102% (inactive)"},
      {"molecule": "Cc1ccc(-c2nc3ccccn3c2/C=C2/C(=O)Nc3cc(Cl)ccc32)cc1", "growth": "120% (inactive)"},
      {"molecule": "Clc1ccc(-c2ccc(CNCC3CCNCC3)o2)c(-c2ccccc2)c1", "growth": "-85.3% (active)"},
      {"molecule": "CC(=O)[C@H]1CCC/C=C/[C@@H]2C[C@H](O)C[C@H]2[C@H](O)/C=C/C(=O)O1", "growth": "30.8% (inactive)"},
      {"molecule": "CCOC(=O)c1cc(C(=O)c2ccc(Br)cc2)n2ccc(/C=C/c3cc[n+](CC(=O)c4ccc(OC)cc4)cc3)cc12", "growth": "116% (inactive)"},
      {"molecule": "COc1ccc(/C=C/c2nc(Nc3ccc(S(=O)(=O)Nc4nc(C)cc(C)n4)cc3)c3ccccc3n2)cc1", "growth": "71.1% (inactive)"},
      {"molecule": "Cc1ccc(C(=O)/C(=C/c2ccc([N+](=O)[O-])cc2)SCc2ccc(Cl)cc2)cc1", "growth": "90.8% (inactive)"},
      {"molecule": "O=C1c2c(c3c4cccc(F)c4[nH]c3c3ccc4ccccc4c23)C(=O)N1O", "growth": "91.1% (inactive)"},
      {"molecule": "COc1ccc(C(=O)C2C(C#N)C(C#N)C3C=Cc4ccccc4N32)cc1", "note": "(stereo not drawn)", "growth": "91.9% (inactive)"},
      {"molecule": "CCOC(=O)CC1CSC(N/N=C/c2ccc(-n3cccn3)cc2)=N1", "note": "(stereo not drawn)", "growth": "108% (inactive)"},
      {"molecule": "CC(C)N1C(=O)/C(=C2\\SC(=S)N(C(C)C)C2=O)SC1=S", "growth": "88.2% (inactive)"},
      {"molecule": "CC(C)(C)[Si](C)(C)OC1[C@@H](O[Si](C)(C)C(C)(C)C)[C@@H](CNC(=O)NC(=O)CCl)O[C@H]1n1cnc2c(NC(=O)Nc3ccccc3)ncnc21", "note": "(stereo partly drawn)", "growth": "105% (inactive)"},
      {"molecule": "COc1ccc(-c2nc3sccn3c2/C=C/C(=O)c2ccc3c(c2)OCO3)cc1", "growth": "119% (inactive)"},
      {"molecule": "O=C1c2ccccc2C(=O)c2c([N+](=O)[O-])ccc(Cl)c21", "growth": "87.6% (inactive)"},
      {"molecule": "COc1ccc(/C=C/c2nc(Nc3cccc(NC(C)=O)c3)c3ccccc3n2)cc1", "growth": "92.7% (inactive)"},
      {"molecule": "Cc1ccc(-n2nc3c(c(C#N)c2=O)CC(c2ccccc2[N+](=O)[O-])C([N+](=O)[O-])=C3O)cc1", "note": "(stereo not drawn)", "growth": "115% (inactive)"},
      {"molecule": "COc1cc(OC)cc(C(=O)C[n+]2cccc3cc[nH]c32)c1", "growth": "118% (inactive)"}
    ]}
  ]
}
